The structures appear in SMILES notation. This is part of a sample that, as a whole, favours compounds with a hit. Of some 83,000 tested, about 20% had one in any assay.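 Compound tested at a single concentration for 48 hours in 96-well plates; a percent growth value below 10 was scored as active.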 Active and inactive are the calls of the source.

This test has as its system U251 CNS. The experiment in a line: NCI-60 one-dose screen, 48 h (100 = growth as untreated, 0 = no growth, -100 = all killed). The note with it: 10 µM unless noted. As to the method:
Growth inhibition of the U251 human tumor cell line is measured as a screen for anti-cancer activity. Cells are grown in 96 well plates and exposed to the test compound for 48 hours. Compounds are tested at a single concentration, which is 10^-5 M for most compounds. The reported endpoint is percent growth (GI% or GIPRCNT), where numbers from 0 - 100% represent growth inhibition, and numbers from -100% - 0 represent cell death. For example, a value of 40 represents 60% growth inhibition. A value of 0 means no net growth occurred over the course of the experiment. A value of -40 indicates 40% of cells at the beginning of the experiment died by the end of the experiment. A value of -100 means all cells are dead at the end of the experiment.
NCI-60 Human Tumor Cell Lines Screen was performed using the standard one-dose NCI protocol, which is described in more detail at https://dtp.cancer.gov/discovery_development/nci-60/default.htm.
Compounds with GIPRCNT values below 10 were considered active. Activity score was based on GIPRCNT using the following formula: […]
Score is 0 for GIPRCNT values of 100 or above, 50 for GIPRCNT values of 0, and 100 for GIPRCNT values of -100.
As for `COc1ccc(C2=NN(C(=O)COc3ccc(Cl)cc3)C(O)(c3cc(F)c(Cl)cc3Cl)C2)cc1OC` (stereo not given), the growth was 55.5% (inactive). For `CCNc1cc(S(=O)(=O)O)ccc1C`, the growth is 98.3% (inactive).

As for `NC(=NCCCOc1ccc(F)cc1)Nc1ccc(Cl)c(Cl)c1`, the growth was 69.8% (inactive). The value for `OC[C@@H](O)C(O[C@@H]1O[C@H](CO)[C@H](O)[C@H](O)[C@H]1O)[C@H](O)[C@@H](O)CO` (stereo not given in full) was 97.6% (inactive). The value for `Cc1cn(C2CC(F)C(CO)O2)c(=O)[nH]c1=O` (stereo not given) was 96.7% (inactive). The value for `Cc1cccc(CC(=O)c2ccccc2)n1` was 89.6% (inactive); that for `O=S1(=O)N(CCNc2nccc(-c3c(-c4cccc(O)c4)nc4sccn34)n2)CCN1Cc1ccccc1` was 69% (inactive).

In the case of `CCNc1ncnc2n[nH]nc12`, the growth was 95.3% (inactive).

As to `COc1ccc(-c2cnc(-c3ccc(F)cc3)[nH]2)cc1`, the growth was 33.3% (inactive).

Turning to `COc1ccc(-n2c(-c3ccc(NC(=O)CCCl)cc3)nnc2-c2cc(OC)c(OC)c(OC)c2)cc1`, the growth was 34.4% (inactive).

Regarding `COc1ccc(-c2ccc(NC(=O)Nc3ccc(Cl)c(C(F)(F)F)c3)c(C)n2)cc1`, the growth was 33.6% (inactive). For the molecule `Cc1cc(Nc2ccc(Cl)c(Cl)c2)nc(N)n1`, the growth was 95.3% (inactive). For `OCc1cnccc1NC12CC3CC(CC(C3)C1)C2` the value was 98.9% (inactive); for `COc1ccc(-c2nnc(NC(=O)CN3CCN(c4cc5c(cc4F)c(=O)c(C(=O)O)cn5C4CC4)CC3)s2)cc1OC`, 99.7% (inactive); for `CC(=O)c1cc2c(N)c(C(=O)Nc3cccc(Cl)c3)sc2nc1C`, 91.4% (inactive). The value for `CC(=O)O[C@@H]1[C@@H](OC(C)=O)[C@H](OC(C)=O)CO[C@H]1Nc1cccc2ccccc12` was 105% (inactive). For `COc1ccc(C(=O)NC(=O)Nc2ccc3c(c2)NC(=O)/C3=C\c2[nH]c(C)c(C(=O)O)c2C)cc1` the value was 52.9% (inactive); for `CN1C(=O)C2(NN=C(c3cccc4ccccc34)S2)c2ccccc21` (stereo not given), 9.26% (active). On to `O=C1CCC(c2c(O)cc(O)c3c(=O)c(O)c(-c4ccc(O)c(O)c4)oc23)N1` (stereo not given), for which the growth is 101% (inactive). On to `Cc1ccc(Cn2cc(COc3ccc4c5ccnc(C)c5n(CCCc5ccccc5)c4c3)nn2)cc1`, for which the growth is 110% (inactive).

As to `O=C(O)c1ccc2nc(-c3ccc(OCCCCCOc4ccc(-c5nc6ccc(C(=O)O)cc6[nH]5)cc4)cc3)[nH]c2c1`, the growth was 96.4% (inactive). For `O=C1c2ccccc2C(=O)c2c(NCCN=Cc3c(O)ccc4ccccc34)cccc21`, the growth was 83% (inactive). For `OCc1cn(-c2ccc(Cl)cc2)nc1-c1ccc(O)cc1` the value was 106% (inactive); for `COC(=O)c1ccc2c(c1)Oc1ccc(Cl)cc1-c1cc(C)nn1-2`, 19.1% (inactive). For `CC(=O)Nc1ccc(OC(=O)c2ccccc2O)cc1` the value was 99.3% (inactive). The value for `Cc1ccc2c(C3C(C#N)=C(N)Oc4cc5ccccc5cc43)cc(=O)oc2c1` (stereo not given) was 23.5% (inactive); that for `C[C@]12CC[C@@H]3c4ccc(O)c(N)c4CC[C@H]3[C@@H]1CC[C@@H]2O` was 110% (inactive).

On to `c1ccc(-c2nc3sc(C(c4ccccc4)c4ccccc4)nn3c2-c2ccccc2)cc1`, for which the growth is 102% (inactive). On to `COc1ccc(C[C@H](N)C(=O)N[C@@H]2[C@@H](CO)OC(n3cnc4c(N(C)C)ncnc43)[C@@H]2O)cc1` (stereo not given in full), for which the growth is -91.6% (active). The value for `Nc1ncnc2c1ncn2C1OC(COC(c2ccccc2)(c2ccccc2)c2ccccc2)C(O)C1O` (stereo not given) was 99.5% (inactive); that for `CCN(CC)CCNC(=O)c1c(C)[nH]c(/C=C2\C(=O)Nc3cc(NC(=O)NC(=O)c4ccc(OC)cc4F)ccc32)c1C` was 92.8% (inactive). For `COc1ccc2c(c1)C(=O)/C(=C/c1ccc(OCC(=O)c3ccc(Cl)cc3)cc1)O2` the value was 80.9% (inactive). For the molecule `Nc1nc(Cl)c2c(C(F)(F)F)cn(CC3CCNCC3)c2n1`, the growth is 45% (inactive). For `c1ccc2c(c1)Oc1cccnc1-n1nccc1-2` the value was 100% (inactive); for `COc1cc(NC(C)CCCN2C(=O)c3ccccc3C2=O)c2nc(C)ccc2c1OC` (stereo not given), 94.2% (inactive). On to `Nc1ncc(-c2ccc3ncnc(Nc4ccc(F)c(Cl)c4)c3c2)cn1`, for which the growth was -14.8% (active). The value for `COCCNC(C(=O)c1ccccc1)c1ccccc1` (stereo not given) was 95.1% (inactive); that for `NS(=O)(=O)c1ccc(-n2nc(-c3ccc(Cl)cc3)ccc2=O)cc1` was 104% (inactive); that for `C=CCOc1ccc(/C(Cl)=N/N=C(\Cl)c2cc(OC)c(OC)c(OC)c2)cc1` was 72.8% (inactive).

Turning to `C=C1C(=O)O[C@H]2[C@H]1CC/C(COC(=O)c1ccc3ccccc3c1)=C\CC[C@@]1(C)O[C@@H]21`, the growth is -67.3% (active).

The record behind these values is PubChem BioAssay (NCI).
